Results as given in PubChem BioAssay (Tox21).
Results filed as inconclusive are left out. Unmarked numbers belong to inactive results. The source made the active and inactive calls. The call rests on the fitted dose curve; in most records, active means well fitted cell-killing curve with a large enough effect in the repeat runs; inconclusive means weak or mixed curves, or effect the other way; inactive means flat fitted curve, though single readings scatter.

Test: cAMP Responsive Elements (CRE) small molecule antagonists, cell-based qHTS assay: qHTS cell viability counter screen (AID 2060913); further: nearly all actives have a fitted effect of over 40% in size
Conditions: CRE-bla HEK293T viability, CellTiter-Glo luminescence, 5 h; series mostly up to 92.4 µM; viability change, negative = cytotoxic: at the top concentration
Outline: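 Viability of NKH477-stimulated (0.25 uM final) CRE-bla HEK293T cells is measured by CellTiter-Glo luminescence following 3 hrs compound exposure at 37 C.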
On the % scale 0 is the no-effect control and ±100 the full control effect; potency means the concentration at half of the fitted maximal effect.

SMILES | viability change, negative = cytotoxic | Potency
ClC1=C(Cl)C1(Cl)Cl | 7.86% | –
Cc1ccc(S(=O)(=O)NC(=O)NN2CCCCCC2)cc1 | – | inactive
CCCCc1ccc2cccc(S(=O)(=O)O)c2c1 | 0.396% | –
CC(=O)N[C@H]1[C@H]([C@H](O)[C@H](O)CO)OC(C(=O)O)=C[C@@H]1N=C(N)N | 6.15% [at 42.5 µM] | –
CCCC(=O)OC[C@@H](OC(=O)CCC)[C@@H](OC(=O)CCC)[C@H](Cn1c2nc(=O)[nH]c(=O)c-2nc2cc(C)c(C)cc21)OC(=O)CCC | 3.22% [at 42.5 µM] | –
C=C(C)C1CC=C(C)C(=O)C1 (stereo not given) | 5.4% | –
C[N+]1(CC2COC(c3ccccc3)(c3ccccc3)O2)CCCCC1 (stereo not given) | 0.835% [at 18.9 µM] | –
C=CCCCC | 0.654% | –
NC1CCN(c2cccc(Cl)n2)CC1 | 0.651% [at 42.5 µM] | –
CCCOC(=O)c1ccc(O)cc1 | 2.88% | –
O=C1NCCN1 | 0.736% | –
CC=O | – | 63.9 µM (active)
C=C(C)C(=O)OCCN(C)C | -15.9% | –
COC(=O)Nc1nc2ccc(C(=O)c3ccccc3)cc2[nH]1 | -2.16% [at 42.5 µM] | –
O=[N+]([O-])c1ccc2[nH]ncc2c1 | 4.63% | –
Cc1cc(C)nc(NS(=O)(=O)c2ccc(N)cc2)n1 | – | inactive
C=CC(C)(O)CCC=C(C)C (stereo not given) | – | inactive
Oc1c(Cl)cc(Cl)c2cccnc12 | 3.07% [at 42.5 µM] | –
CN(C)[C@@H]1C(=O)C(C(=O)NCN2CCCC2)=C(O)[C@@]2(O)C(=O)C3=C(O)c4c(O)cccc4[C@@](C)(O)C3C[C@@H]12 (stereo not given in full) | -6.57% [at 42.5 µM] | –
Cc1c(C(=O)O)cccc1[N+](=O)[O-] | -12.4% | –

SMILES | viability change, negative = cytotoxic | Potency
C/C(CC(C)C)=N\O | 5.28% | –
Cn1cc(C(=O)[C@@H]2CCc3nc[nH]c3C2)c2ccccc21 | 0% [at 42.5 µM] | –
CCOC(=O)c1cc(=O)c2c(OCC(COc3cccc4oc(C(=O)OCC)cc(=O)c34)OC(=O)[C@@H](N)CCCCN)cccc2o1 | 3.08% [at 42.5 µM] | –
CCCCC/C=C\C/C=C\CCCCCCCC(=O)O | – | inactive
C[C@]12CC[C@H]3[C@@H](CCC4=CC(=O)CC[C@@]43C)[C@@H]1CC[C@@H]2C(=O)CO | – | inactive
Nc1nnc(-c2ccc([N+](=O)[O-])o2)o1 | -7.33% | –
O=C(O)c1cc(Cl)cc(Cl)c1O | 1.65% | –
CCCNC(C)(C)COC(=O)c1ccccc1 | -3.43% [at 42.5 µM] | –
CCCC(=O)c1cc(O)c(O)cc1O | -0.0407% | –
CC(=O)Oc1ccc(C(c2ccc(OC(C)=O)cc2)c2ccccn2)cc1 | – | inactive
C=CC(=O)OCC(CO)(COC(=O)C=C)COC(=O)C=C | – | 28.5 µM (active)
C=CCOC(=O)CCCCCC | 0.127% | –
C=Cc1ccc(S(=O)(=O)O)cc1 | -12.6% | –
O=C(O)c1ccc(S(=O)(=O)N(Cl)Cl)cc1 | – | inactive
Cc1ccco1 | 1.1% | –
COc1cc(Cl)ccc1Oc1ccc(Cl)cc1Cl | -16.5% | –
Cc1cnc(NS(=O)(=O)c2ccc(N)cc2)nc1 | 2.37% [at 42.5 µM] | –
CN(C)CCCNCCCN | -7.43% | –
CC(C)(C)c1ccc(C(=O)CCCN2CCC(OC(c3ccccc3)c3ccccc3)CC2)cc1 | -12.1% [at 42.5 µM] | –
CNC(=O)c1cc(Oc2ccc(NC(=O)Nc3ccc(Cl)c(C(F)(F)F)c3)cc2)ccn1 | -16.3% [at 42.5 µM] | –
